The record followed here is PubChem BioAssay (NCI).

This is part of a sample that, as a whole, favours compounds with a hit. Of some 83,000 tested, about 20% had one in any assay.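 The test compound was applied at a single concentration to cells in 96-well plates for 48 hours, and percent growth was recorded.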 A number with no mark means an inactive call. Active and inactive are the calls of the source. The calls were made as follows: active = growth percent below 10; inactive = the rest.

Some test systems named below: HCT-15 colon; HT29 colon; SNB-75 CNS; SNB-19 CNS; U251 CNS; PC-3 prostate; SK-MEL-5 melanoma; UACC-62 melanoma; LOX IMVI melanoma; SK-MEL-28 melanoma; SK-MEL-2 melanoma; EKVX NSCLC; SN12C renal; UO-31 renal; TK-10 renal; ACHN renal; CAKI-1 renal; CCRF-CEM leukemia; MOLT-4 leukemia.
What all share (test): NCI-60 one-dose screen, 48 h (100 = growth as untreated, 0 = no growth, -100 = all killed)
Holding throughout (settings): 10 µM unless noted

Take `c1ccc2c(-c3c4ccsc4cc4[nH]c5ccccc5c34)c[nH]c2c1`: the growth with HCT-15 colon is 24.7%; in the assay with HT29 colon, 8.87% (active); in the assay with SNB-75 CNS, 20.3%; in the assay on SNB-19 CNS it was 48.5%; in the assay on U251 CNS, 38.7%; in the assay with PC-3 prostate, 36.1%. The growth in the assay with SK-MEL-5 melanoma is 31.9%; in the assay with UACC-62 melanoma, 44.8%; in the assay on LOX IMVI melanoma, 26.9%; in the assay on SK-MEL-28 melanoma it was 48.9%; in the assay on SK-MEL-2 melanoma it was 23.9%; in the assay with EKVX NSCLC it was 53.3%. Besides, the growth was 50.1% in the assay with SN12C renal; 40.1% in the assay with UO-31 renal; 76% in the assay with TK-10 renal; 43.3% in the assay on ACHN renal; 34.5% in the assay on CAKI-1 renal; 19.8% in the assay with CCRF-CEM leukemia. In addition, in the assay on MOLT-4 leukemia, the growth is 32.2%.

Consider `N#Cc1cc(-c2nc3ccccc3s2)c(=O)n(NS(=O)(=O)c2ccc(Cl)cc2)c1N`, for which the growth was 103% in the assay with HCT-15 colon; 109% in the assay with HT29 colon; 63.1% in the assay with SNB-75 CNS; 102% in the assay on SNB-19 CNS; 102% in the assay on U251 CNS; 98.5% in the assay with PC-3 prostate. The growth with SK-MEL-5 melanoma was 99.5%; with UACC-62 melanoma, 88.2%; with LOX IMVI melanoma it was 97%; in the assay with SK-MEL-28 melanoma, 111%; in the assay on SK-MEL-2 melanoma, 102%; in the assay on EKVX NSCLC it was 100%. Moreover, the growth in the assay with SN12C renal was 97.8%; in the assay on UO-31 renal, 70.4%; with TK-10 renal it was 139%; with ACHN renal, 95.5%; in the assay with CAKI-1 renal it was 80.5%; in the assay on CCRF-CEM leukemia it was 107%. Also, the growth with MOLT-4 leukemia was 107%.

On to `Cc1[nH]n(-c2cccc(Cl)c2)c(=O)c1/C=C1\C=Nc2ccc(Br)cc21`, for which the growth in the assay with HCT-15 colon is 59.2%; in the assay on HT29 colon, 11.1%; in the assay with SNB-75 CNS, -13.5% (active); in the assay with SNB-19 CNS it was 78.1%; in the assay on U251 CNS it was 7.54% (active); with PC-3 prostate, 31.2%. In addition, the growth in the assay with SK-MEL-5 melanoma is 60.4%; with UACC-62 melanoma, 37.4%; in the assay with LOX IMVI melanoma, 4.2% (active); with SK-MEL-28 melanoma, 71.2%; in the assay with SK-MEL-2 melanoma, 73.4%; in the assay on EKVX NSCLC it was 41.1%. In addition, the growth in the assay with SN12C renal is 3.46% (active); in the assay on UO-31 renal, -9.91% (active); with TK-10 renal, -51.3% (active); in the assay on ACHN renal it was 11.6%; with CAKI-1 renal it was 22.4%; with CCRF-CEM leukemia it was 6.42% (active). In the assay on MOLT-4 leukemia, the growth is 26.9%.

For the molecule `COc1cc2c(cc1[N+](=O)[O-])-c1ccc([N+](=O)[O-])cc1/C2=N\O`, the growth is 87.4% in the assay with HCT-15 colon; 75.3% in the assay with HT29 colon; 75.5% in the assay with SNB-75 CNS; 79.4% in the assay on SNB-19 CNS; 76.8% with U251 CNS; 73.2% in the assay on PC-3 prostate. For the same molecule, the growth in the assay with SK-MEL-5 melanoma was 75.4%; with UACC-62 melanoma, 75.9%; with LOX IMVI melanoma, 67.8%; with SK-MEL-28 melanoma, 99.7%; with SK-MEL-2 melanoma it was 92.6%; in the assay with EKVX NSCLC, 76.7%. Further, the growth in the assay with SN12C renal is 91.1%; in the assay with UO-31 renal it was 67.6%; in the assay with TK-10 renal it was 78.9%; in the assay with ACHN renal, 72.5%; in the assay with CAKI-1 renal, 83.4%; with CCRF-CEM leukemia, 78.2%. For the same molecule, the growth in the assay with MOLT-4 leukemia is 83.3%.

Turning to `CC(O)(CO)c1ccccc1` (configuration not stated), the growth is 97.8% with HCT-15 colon; 102% in the assay on HT29 colon; 92.5% in the assay on SNB-75 CNS; 98.3% in the assay on SNB-19 CNS; 101% in the assay on U251 CNS; 91.7% in the assay on PC-3 prostate. The growth was 102% in the assay on SK-MEL-5 melanoma; 96% with UACC-62 melanoma; 102% in the assay on LOX IMVI melanoma; 102% with SK-MEL-28 melanoma; 106% in the assay on SK-MEL-2 melanoma; 96.3% in the assay on EKVX NSCLC. Further, the growth was 98.8% in the assay on SN12C renal; 91% in the assay on UO-31 renal; 110% in the assay with TK-10 renal; 95.2% in the assay on ACHN renal; 104% with CAKI-1 renal; 113% in the assay on CCRF-CEM leukemia. The growth in the assay on MOLT-4 leukemia is 110%.

For `O=C(NNc1nc(Cl)nc(N2CCN(C(c3ccccc3)c3ccccc3)CC2)n1)c1ccccc1`, the growth in the assay with HCT-15 colon is -60.1% (active); in the assay with HT29 colon, -78.9% (active); in the assay with SNB-75 CNS it was -26.3% (active); with SNB-19 CNS, 32.4%; in the assay with U251 CNS it was 27.3%; in the assay with PC-3 prostate, -46.9% (active). Also, the growth is 79.4% with SK-MEL-5 melanoma; 3.38% (active) in the assay on UACC-62 melanoma; -88.7% (active) in the assay with LOX IMVI melanoma; -6.33% (active) in the assay on SK-MEL-28 melanoma; -27% (active) with SK-MEL-2 melanoma; 64% in the assay with EKVX NSCLC. Also, the growth is -24.2% (active) in the assay with SN12C renal; 68.9% in the assay on UO-31 renal; 126% in the assay on TK-10 renal; -39% (active) in the assay on ACHN renal; -51.9% (active) with CAKI-1 renal; -25.1% (active) in the assay with CCRF-CEM leukemia. The growth in the assay with MOLT-4 leukemia was -39.2% (active).

On to `Fc1cc(C2=NNC(c3ccc[nH]3)C2)ccc1-n1ccc(C(F)(F)F)n1` (configuration not stated), for which the growth with HCT-15 colon was 94.1%; with HT29 colon it was 92.9%; in the assay with SNB-75 CNS, 87.7%; with SNB-19 CNS, 91.2%; in the assay with U251 CNS, 77.6%; with PC-3 prostate, 72.3%. Besides, the growth in the assay with SK-MEL-5 melanoma was 98%; in the assay with UACC-62 melanoma it was 81.3%; in the assay with LOX IMVI melanoma, 94.2%; in the assay with SK-MEL-28 melanoma, 104%; with SK-MEL-2 melanoma it was 102%; with EKVX NSCLC, 84.7%. The growth in the assay on SN12C renal is 85.6%; in the assay on UO-31 renal, 52.1%; in the assay on TK-10 renal, 117%; with ACHN renal, 91%; in the assay on CAKI-1 renal it was 66.5%; in the assay with CCRF-CEM leukemia it was 68.3%. Besides, the growth in the assay with MOLT-4 leukemia is 77.5%.

`CC(=O)OCC(=O)C1(O)C(C)CC2C3C=C(C)C4=Cc5c(cnn5-c5ccccc5)CC4(C)C3C(O)CC21C` (configuration not stated): the growth with HCT-15 colon was -36.2% (active); in the assay on HT29 colon it was -54.9% (active); in the assay on SNB-75 CNS, -8.24% (active); with SNB-19 CNS, 10.3%; with U251 CNS, 14.3%; with PC-3 prostate it was 9.92% (active). The growth was -14.2% (active) in the assay with SK-MEL-5 melanoma; -26.6% (active) in the assay with UACC-62 melanoma; 6.79% (active) in the assay on LOX IMVI melanoma; 35.3% in the assay on SK-MEL-28 melanoma; 25.1% in the assay with SK-MEL-2 melanoma; 27% in the assay on EKVX NSCLC. The growth was 33.5% with SN12C renal; -11.6% (active) in the assay on UO-31 renal; 38.7% in the assay on TK-10 renal; 22.8% with ACHN renal; 21.3% in the assay on CAKI-1 renal; 10.6% in the assay on CCRF-CEM leukemia. In addition, in the assay with MOLT-4 leukemia, the growth was 9.2% (active).
